Screening data from PubChem.
TDP1 block – qHTS Assay for Inhibitors of Tyrosyl-DNA Phosphodiesterase (TDP1); Tyrosyl-DNA phosphodiesterase 1 (Homo sapiens), Q9NUW8; recombinant TDP1, AlphaScreen DNA substrate cleavage; Potency, µM (top dose mostly 130 µM), for the others: at the highest dose activity change, negative = inhibition, usual class: inhibitors; actives 0.28% (n = 350,000); AID 485290, 2010; further: nearly all actives have a fitted effect of over 40% in size
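Compounds were preincubated with Tdp1 (1 nM final) for 15 min at room temperature before substrate (15 nM final) started a 5 min reaction; beads (10 ug/ml final) were then added for 10 min before AlphaScreen detection.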
TDP1 cell noCPT – qHTS for Inhibitors of human tyrosyl-DNA phosphodiesterase 1 (TDP1): qHTS in cells in absence of CPT | actives 15% (n = 420,000) | Potency, µM (top dose mostly 46.2 µM), for inactives: top-dose activity change, negative = growth inhibition, usual class: inhibitors | AID 686978, 2013 | DT40 Tdp1-/- hTDP1 cells, no CPT, ATP luminescence, 48 h; further: nearly all actives have a fitted effect of over 55% in size
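No-CPT arm: Tdp1-/-;hTDP1 DT40 cells (400/well) plus compounds, incubated ≥48 hr at 37 °C. Readout CellTiter-Glo luminescence.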
TDP1 cell CPT – qHTS for Inhibitors of human tyrosyl-DNA phosphodiesterase 1 (TDP1): qHTS in cells in presence of CPT. AID 686979, 2013. chicken DT40 Tdp1-/-;hTDP1 cells + 20 nM CPT, ATP luminescence, 48 h. Potency, µM (highest dose often 46.2 µM), for inactives: at the top dose activity change, negative = growth inhibition, most hits filed as inhibitors. actives 12% (n = 420,000); further: nearly all actives have a fitted effect of over 55% in size
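Cell growth measured by CellTiter-Glo luminescence after a minimum 48 h, 37 C compound exposure with 20 nM CPT in Tdp1-knockout DT40 cells stably expressing hTDP1, seeded 400/well; qHTS titration format.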
PLK1 PBD block – qHTS for Inhibitors of PLK1-PDB (polo-like kinase 1 - polo-box domain): Primary Screen; actives 2.8% (n = 360,000); Plk1 PBD binding of FITC phosphopeptide, fluorescence polarization; Serine/threonine-protein kinase PLK1 (Homo sapiens), P53350; Potency, µM, without a hit: max response, negative = inhibition, hits mostly inhibitors; further: series mostly up to about 57 µM; nearly all actives have a fitted effect of over 65% in size
GCN5L2 inh – qHTS Assay for Inhibitors of GCN5L2; Histone acetyltransferase KAT2A (Homo sapiens), Q92830; actives 0.21% (n = 390,000); GCN5L2 HAT assay, ThioGlo1 CoA-SH fluorescence; Potency, µM (doses to about 58.9 µM), without a hit: at the highest dose activity change, negative = inhibition, usual class: inhibitors
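qHTS, 1536-well. 20nM enzyme, pH 7.5 HEPES/EDTA/Tween-20 buffer; 15 min compound preinc., RT. Start: 75uM H3(1-25), 70uM AcCoA, 50uM ThioGlo1. Read Ex340/Em540 at t=0 (autofluorescence flag) and t=20 min.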
VDR inh – Inhibitors of the vitamin D receptor (VDR): qHTS; VDR-SRC2-3 peptide fluorescence polarization, 2 h; Vitamin D3 receptor (Homo sapiens), P11473; actives 0.93% (n = 400,000); Potency, µM, without a hit: max response, negative = inhibition, actives largely listed as inhibitors; AID 504847, 2011
Target sequence (P11473 whole entry, looked up): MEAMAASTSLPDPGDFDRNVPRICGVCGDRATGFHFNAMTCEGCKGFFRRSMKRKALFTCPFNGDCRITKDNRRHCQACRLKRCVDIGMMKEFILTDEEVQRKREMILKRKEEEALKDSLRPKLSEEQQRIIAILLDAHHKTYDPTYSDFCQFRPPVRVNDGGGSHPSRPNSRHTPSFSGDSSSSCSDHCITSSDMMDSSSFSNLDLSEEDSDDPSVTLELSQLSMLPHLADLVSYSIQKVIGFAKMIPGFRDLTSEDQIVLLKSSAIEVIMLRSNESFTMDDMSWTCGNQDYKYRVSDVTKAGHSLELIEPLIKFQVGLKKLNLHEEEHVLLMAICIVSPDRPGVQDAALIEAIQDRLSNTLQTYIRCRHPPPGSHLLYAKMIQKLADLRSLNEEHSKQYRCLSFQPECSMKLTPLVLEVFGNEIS
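Two reagent solutions held at 4 deg C in the dark were dispensed, compounds pinned at 23 nl, and the mixture incubated 2 h at room temperature. Read-out: fluorescence polarization of VDR–SRC2-3 peptide binding.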
* marks the source's active call; other numbers are inactive results; [ ] = remark or other dose. Only some compounds are listed: those with a hit (about 18% of all), similar ones and a draw of the others. The call rests on the fitted dose curve; in most records, active means well fitted curve in the direction sought with a large enough effect; inconclusive means small, poorly fitted or top-dose-only effect, or another doubt; inactive means no such curve, though single readings can be large; an effect the other way counts as inactive or inconclusive. On the % scale 0 is the no-effect control and ±100 the full control effect; potency means the concentration at half of the fitted maximal effect.

For CSc1nc(N)c(NC(=O)c2ccc(Br)o2)c(=O)[nH]1 the results were TDP1 block 4%, TDP1 cell noCPT inconclusive, TDP1 cell CPT -12%, PLK1 PBD block 0%, GCN5L2 inh -3% and VDR inh 17%.
`CCOC(=O)CSc1nnc(COc2ccc3ccccc3c2)o1` gave TDP1 cell noCPT inconclusive, TDP1 cell CPT inconclusive, PLK1 PBD block 27µM*, GCN5L2 inh -28% and VDR inh -22%.
Screening Cc1cccc(C)c1Cn1c(C)c(C(=O)NCc2ccc(C#N)cc2)sc1=O returned TDP1 cell noCPT 18µM*, TDP1 cell CPT inconclusive and PLK1 PBD block -6%.
O=C(O)c1ccc(Nc2nc(-c3ccccc3)c3ccccc3n2)cc1 was read as TDP1 block -1%, TDP1 cell noCPT -4%, TDP1 cell CPT 16%, PLK1 PBD block -14%, GCN5L2 inh -12% and VDR inh -3%.
Screening COc1ccc(CN(C(=O)c2cccs2)c2ccccc2)cc1 returned TDP1 block -7%, TDP1 cell noCPT inconclusive, TDP1 cell CPT -12%, PLK1 PBD block -7%, GCN5L2 inh -18% and VDR inh 3%.
Cc1nn(CC(C)C)c(Cl)c1C(=O)N(C)CC(=O)Nc1ccc(Cl)cc1 was read as TDP1 cell noCPT inconclusive, TDP1 cell CPT inconclusive and PLK1 PBD block 2%.
COCCCNc1ncnc2c1[nH]c1ccccc12 was read as TDP1 block 7% and GCN5L2 inh 2%.
For C=Cc1ccc(Cn2c(C(=O)O)c(CNCc3cc(OC)ccc3OC)c3ccc(C)cc32)cc1 the results were TDP1 block 11%, TDP1 cell noCPT inconclusive, TDP1 cell CPT inconclusive, GCN5L2 inh -5% and VDR inh 6%.
COc1cccc(CN(C)CC2CCCN(CCc3ccccc3C)C2)c1 (centres undefined) was read as TDP1 cell noCPT 18µM*, TDP1 cell CPT inconclusive, PLK1 PBD block -14%, GCN5L2 inh 0% and VDR inh -5%.
`COc1ccc(OC)c(C(=O)/C=C/c2ccccc2C(F)(F)F)c1` gave TDP1 block 8%, TDP1 cell noCPT 21µM*, TDP1 cell CPT 26µM*, PLK1 PBD block -7%, GCN5L2 inh -15% and VDR inh inconclusive.
For O=C(OCc1ccccc1)N(CCCCN(CCCNCc1ccccc1)C(=O)OCc1ccccc1)CCCNCc1ccccc1 the results were TDP1 cell noCPT 5.2µM*, TDP1 cell CPT 5.2µM*, PLK1 PBD block -6% and VDR inh 16%.
For Cc1ccc(S(=O)(=O)N2C[C@@H]3[C@H]4CC[C@H](C4)[C@@H]3[C@@H](C)[C@@H]2c2ccn([Si](C(C)C)(C(C)C)C(C)C)c2)cc1 the results were TDP1 cell noCPT 23µM*, TDP1 cell CPT inconclusive, PLK1 PBD block -3%, GCN5L2 inh -2% and VDR inh 1%.
For COc1ccc(OC)c(Nc2nc(-c3sc(N)nc3C)cs2)c1 the results were TDP1 block 11%, TDP1 cell noCPT 26µM*, TDP1 cell CPT inconclusive, PLK1 PBD block inconclusive, GCN5L2 inh 0% and VDR inh 9%.
Screening COc1cccc(CNC(=O)C(=O)Nc2ccc3nc4n(c(=O)c3c2)CCCCC4)c1 returned TDP1 block 8%, TDP1 cell noCPT -29%, TDP1 cell CPT -17%, GCN5L2 inh -9% and VDR inh 14%.
Cn1cccc1C(=O)NC(=O)COC(=O)c1cc(S(=O)(=O)N2CCCCC2)ccc1Cl was read as TDP1 block 3%, TDP1 cell noCPT -20%, TDP1 cell CPT inconclusive, PLK1 PBD block 21µM*, GCN5L2 inh -10% and VDR inh -11%.
Screening Clc1ccc(-n2cccc2CN2CCc3nnc(Cc4ccccc4)n3CC2)nc1 returned TDP1 cell noCPT -14% and TDP1 cell CPT 4%.
`O=C(c1ccccc1-c1nc(-c2ccc(F)cc2)no1)N1CCCC1` gave TDP1 block -3%, TDP1 cell noCPT 23µM*, TDP1 cell CPT inconclusive, PLK1 PBD block -13%, GCN5L2 inh -3% and VDR inh 12%.
For Cc1cc(C=O)c(C)n1-c1cccc(C(=O)O)c1 the results were TDP1 block 5µM*, TDP1 cell noCPT 0%, TDP1 cell CPT 20%, PLK1 PBD block -24%, GCN5L2 inh 3% and VDR inh -19%.
`COc1ccc(Cl)cc1NC(=O)CCCn1c(C)c2cnn(-c3ccccc3)c(=O)c2c1C` gave TDP1 block 3%, TDP1 cell noCPT inconclusive, TDP1 cell CPT 23µM*, GCN5L2 inh -10% and VDR inh 11%.
For Cc1ccc(Cc2c(C)nc3nc(SCC(=O)NCc4ccco4)nn3c2C)cc1 the results were TDP1 block -10%, TDP1 cell noCPT 4.6µM*, TDP1 cell CPT 3.3µM*, PLK1 PBD block -8%, GCN5L2 inh -4% and VDR inh -8%.
Screening Cc1cc(C)c(C)c(S(=O)(=O)N(C)CCc2ccccn2)c1C returned TDP1 block 0%, TDP1 cell noCPT 23µM*, TDP1 cell CPT inconclusive, PLK1 PBD block 0%, GCN5L2 inh -9% and VDR inh -6%.
Screening COc1ccc(OCc2cc(C(=O)O)c(C)o2)cc1 returned TDP1 block 14µM* and GCN5L2 inh 0%.
For COc1ccccc1NC(=O)C1=C(C)Nc2nc(SCc3ccc(Cl)cc3)nn2C1c1ccccc1Cl (centres undefined) the results were TDP1 block 5%, TDP1 cell noCPT inconclusive, TDP1 cell CPT inconclusive, GCN5L2 inh -8% and VDR inh -9%.
`CCSc1ncc(Cl)c(C(=O)Nc2sc3c(c2C(=O)OC)CCCC3)n1` gave TDP1 cell noCPT -8% and TDP1 cell CPT 0%.
